Test results taken from PubChem BioAssay AID1159580 (chemical genetic matrix, 2015).
Values joined by “and” are separate entries in the source; they are usually repeats but may differ in a detail not shown here. Identical values can stand only once. Out of some 5,500 compounds screened, about 2,000 (36%) were called active. Roughly 18% stayed inconclusive and do not appear here. No stated cut-off is given here; in the data, active means normalized growth mostly below about 0.91 (no sharp cut-off); inconclusive means no clear call, values can overlap the other calls; inactive means mostly above about 0.92. The list shows a part of the results.

Assay: chemical genetic growth profiling, strain panel (AID 1159580);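 further: tested at 20 µM; growth read once vehicle control cultures reached saturation at 30 °C; 1 = growth at the plate median or of vehicle wells; lower values mean less growth of the strain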
Settings: growth OD

Measured: normalized growth

CC(C)NCC(O)c1ccc(O)c(O)c1 (stereo not given)
inactive: S. cerevisiae deletion strains, locus YJR075W, strain HOC1, hits give low values 1.01 and 1.02 | S. cerevisiae deletion strains, locus YKL009W, strain mrt4, hits give low values 0.979 | S. cerevisiae deletion strains, locus YKL068W, hits give low values 0.994 | S. cerevisiae deletion strains, locus YKL085W, strain MDH1 (second series), hits give low values 0.994 | S. cerevisiae deletion strains, locus YKL085W, strain MDH1, hits give low values 0.994 | S. cerevisiae deletion strains, locus YKL160W, strain elf1, hits give low values 0.966 | S. cerevisiae deletion strains, locus YKL190W, strain CNB1, hits give low values 0.996 | S. cerevisiae deletion strains, locus YKR001C, strain vps1, hits give low values 0.985 | S. cerevisiae deletion strains, locus YKR026C, strain gcn3, hits give low values 0.991 | S. cerevisiae deletion strains, locus YKR091W, strain srl3, hits give low values 0.996 | S. cerevisiae deletion strains, locus YLL001W, strain dnm1, hits give low values 0.955 | S. cerevisiae deletion strains, locus YLL026W, hits give low values 0.997 | S. cerevisiae deletion strains, locus YLL041C, strain sdh2, hits give low values 0.99 | S. cerevisiae deletion strains, locus YLR027C, strain aat2, hits give low values 1 | S. cerevisiae deletion strains, locus YLR039C, strain RIC1, hits give low values 1.08 | S. cerevisiae deletion strains, locus YLR058C, strain SHM2, hits give low values 1.01 | S. cerevisiae deletion strains, locus YLR102C, strain apc9, hits give low values 1 | S. cerevisiae deletion strains, locus YLR113W, strain HOG1, hits give low values 0.97 | S. cerevisiae deletion strains, locus YLR221C, strain rsa3, hits give low values 0.949 | S. cerevisiae deletion strains, locus YLR258W, strain gsy2, hits give low values 0.979 | S. cerevisiae deletion strains, locus YLR262C, strain YPT6 (second series), hits give low values 0.954 | S. cerevisiae deletion strains, locus YLR262C, strain YPT6, hits give low values 1.01 | S. cerevisiae deletion strains, locus YLR268W, strain sec22, hits give low values 1 | S. cerevisiae deletion strains, locus YLR320W, strain mms22, hits give low values 0.962 | S. cerevisiae deletion strains, locus YLR330W, strain CHS5, hits give low values 1.02 | S. cerevisiae deletion strains, locus YLR342W, strain FKS1 (second series), hits give low values 1.01 | S. cerevisiae deletion strains, locus YLR342W, strain FKS1, hits give low values 0.991 | S. cerevisiae deletion strains, locus YLR357W, strain rsc2, hits give low values 0.959 | S. cerevisiae deletion strains, locus YLR370C, strain arc18, hits give low values 0.977 | S. cerevisiae deletion strains, locus YLR371W, strain rom2, hits give low values 0.998 | S. cerevisiae deletion strains, locus YLR384C, strain iki3, hits give low values 0.996 | S. cerevisiae deletion strains, locus YLR418C, strain cdc73, hits give low values 0.986 | S. cerevisiae deletion strains, locus YML016C, strain PPZ1, hits give low values 1.01 | S. cerevisiae deletion strains, locus YML032C, strain rad52, hits give low values 0.989 | S. cerevisiae deletion strains, locus YML120C, strain ndi1, hits give low values 0.966 | S. cerevisiae deletion strains, locus YML124C, strain tub3, hits give low values 1 | S. cerevisiae deletion strains, locus YMR058W, strain fet3, hits give low values 0.991 | S. cerevisiae deletion strains, locus YMR078C, strain ctf18, hits give low values 1.01 | S. cerevisiae deletion strains, locus YMR125W, strain sto1, hits give low values 0.98 | S. cerevisiae deletion strains, locus YMR129W, hits give low values 0.991 | S. cerevisiae deletion strains, locus YMR205C, strain PFK2, hits give low values 0.971 | S. cerevisiae deletion strains, locus YMR223W, strain ubp8, hits give low values 0.99 | S. cerevisiae deletion strains, locus YMR231W, strain pep5, hits give low values 0.999 | S. cerevisiae deletion strains, locus YMR307W, strain GAS1, hits give low values 0.937 and 1.01 | S. cerevisiae deletion strains, locus YNL067W, strain RPL9B, hits give low values 1.01 | S. cerevisiae deletion strains, locus YNL071W, strain lat1, hits give low values 0.995 | S. cerevisiae deletion strains, locus YNL128W, strain TEP1, hits give low values 0.973 | S. cerevisiae deletion strains, locus YNL153C, strain GIM3, hits give low values 1 | S. cerevisiae deletion strains, locus YNL175C, strain NOP13, hits give low values 1.01 and 0.97 | S. cerevisiae deletion strains, locus YNL183C, strain NPR1, hits give low values 0.957 | S. cerevisiae deletion strains, locus YNL197C, strain WHI3, hits give low values 1.02 and 0.975 | S. cerevisiae deletion strains, locus YNL209W, strain ssb2, hits give low values 0.989 | S. cerevisiae deletion strains, locus YNL224C, strain SQS1, hits give low values 1 and 0.985 | S. cerevisiae deletion strains, locus YNL233W, strain BNI4, hits give low values 1.01 | S. cerevisiae deletion strains, locus YNL248C, strain rpa49, hits give low values 0.981 | S. cerevisiae deletion strains, locus YNL250W, strain rad50, hits give low values 0.985 | S. cerevisiae deletion strains, locus YNL271C, strain bni1, hits give low values 1 | S. cerevisiae deletion strains, locus YNL298W, strain CLA4, hits give low values 0.998 | S. cerevisiae deletion strains, locus YNL307C, strain MCK1, hits give low values 0.998 | S. cerevisiae deletion strains, locus YNL322C, strain KRE1 (second series), hits give low values 0.988 | S. cerevisiae deletion strains, locus YNL322C, strain KRE1, hits give low values 1.01 and 1 | S. cerevisiae deletion strains, locus YNR049C, strain mso1, hits give low values 0.995 | S. cerevisiae deletion strains, locus YNR052C, strain pop2, hits give low values 1 | S. cerevisiae deletion strains, locus YOL006C, strain TOP1, hits give low values 1.01 | S. cerevisiae deletion strains, locus YOL012C, strain htz1 0.826 | S. cerevisiae deletion strains, locus YOL147C, strain pex11, hits give low values 1 | S. cerevisiae deletion strains, locus YOR001W, strain rrp6, hits give low values 0.991 | S. cerevisiae deletion strains, locus YOR061W, strain CKA2, hits give low values 1.01 | S. cerevisiae deletion strains, locus YOR069W, strain VPS5, hits give low values 1.01 | S. cerevisiae deletion strains, locus YOR070C, strain gyp1, hits give low values 0.985 | S. cerevisiae deletion strains, locus YOR080W, strain dia2, hits give low values 0.992 | S. cerevisiae deletion strains, locus YOR083W, strain WHI5 (second series), hits give low values 0.998 and 0.969 | S. cerevisiae deletion strains, locus YOR083W, strain WHI5, hits give low values 0.981 | S. cerevisiae deletion strains, locus YOR106W, strain vam3, hits give low values 0.953 | S. cerevisiae deletion strains, locus YOR136W, strain idh2, hits give low values 0.997 | S. cerevisiae deletion strains, locus YOR144C, strain elg1, hits give low values 1 | S. cerevisiae deletion strains, locus YOR184W, strain ser1, hits give low values 1.01 | S. cerevisiae deletion strains, locus YOR231W, strain MKK1, hits give low values 0.952 | S. cerevisiae deletion strains, locus YOR265W, strain rbl2, hits give low values 0.996 | S. cerevisiae deletion strains, locus YOR270C, strain vph1, hits give low values 0.995 | S. cerevisiae deletion strains, locus YOR290C, strain snf2, hits give low values 0.939 | S. cerevisiae deletion strains, locus YOR316C, strain cot1, hits give low values 1.01 | S. cerevisiae deletion strains, locus YPL051W, strain arl3, hits give low values 0.967 | S. cerevisiae deletion strains, locus YPL055C, strain LGE1, hits give low values 1.01 | S. cerevisiae deletion strains, locus YPL078C, strain atp4, hits give low values 0.983 | S. cerevisiae deletion strains, locus YPL106C, strain sse1, hits give low values 0.929 | S. cerevisiae deletion strains, locus YPL240C, strain hsp82, hits give low values 0.976 | S. cerevisiae deletion strains, locus YPL241C, strain CIN2, hits give low values 0.994 | S. cerevisiae deletion strains, locus YPL256C, strain CLN2, hits give low values 0.99 | S. cerevisiae deletion strains, locus YPR119W, strain clb2, hits give low values 0.995 | S. cerevisiae deletion strains, locus YPR141C, strain kar3, hits give low values 0.992 | S. cerevisiae deletion strains, locus YPR163C, strain tif3, hits give low values 0.999 | S. cerevisiae deletion strains, locus YPR167C, strain met16, hits give low values 0.997 | S. cerevisiae deletion strains, strain wtn01, hits give low values 0.993 | S. cerevisiae strains, strain wild type, hits give low values 0.994
